This is a sample that favours compounds with a hit; in the whole collection about 1.3% have one here.
VHR inh abs – blocks human VHR1 dual specificity phosphatase | P51452 | recombinant VHR phosphatase, pNPP absorbance | inhibition, % at 13.3 µM | hit rate 0.52% among 290,000; in the data active = inhibition above about 50%
Target sequence (P51452 whole entry, looked up): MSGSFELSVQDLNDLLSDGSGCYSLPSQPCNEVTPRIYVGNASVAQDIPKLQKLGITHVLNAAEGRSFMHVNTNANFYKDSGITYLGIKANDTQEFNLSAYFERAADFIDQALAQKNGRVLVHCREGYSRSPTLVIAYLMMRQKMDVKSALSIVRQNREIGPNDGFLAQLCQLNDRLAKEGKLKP
TcdB inh – blocks C. difficile toxin B glycohydrolase activity. TcdB glycohydrolase enzymatic assay, plate reader. inhibition, % at 9.99 µM. hit rate 0.24% among 350,000. AID 652162; in the data active = inhibition above about 10%
Vc quorum ag – quorum light induction in luxS cqsA deficient V. cholerae | V. cholerae BH1578 lux reporter, luminescence, 6 h | activation, % at 18.7 µM | hit rate 0.16% among 350,000; in the data active = activation mostly above about 9.7%, no sharp cut-off
3CLpro inhibitor – SARS-CoV 3CLpro protease inhibition | P0C6X7 | recombinant SARS-CoV 3CLpro, quenched FRET peptide cleavage | inhibition, % at 6 µM | hit rate 0.14% among 290,000; in the data active = inhibition above about 12%
CCHF vOTU inh-1 – CCHFV vOTU protease inhibition; hit rate 0.55% among 370,000; Pep-AMC fluorescence; inhibition, % at 11.5 µM
PriA SSB inh – blocks PriA binding to SSB C-terminal tail; AlphaScreen SSBct-PriA binding, biotinylated peptide; inhibition, % at 33 µM; hit rate 0.6% among 430,000; in the data active = inhibition mostly above about 37%, no sharp cut-off; inactive = mostly below about 20%
CCHF vOTU inh-2 – CCHFV vOTU protease inhibition, confirmation | shares compounds with CCHF vOTU inh-1 | Recombinant CCHFV vOTU, Pep-AMC fluorescence | inhibition, % at 11.5 µM | hit rate 17% among 1,900
Numbers stand for hits; - = inactive; . = no result given. Rule as the data show it, unless noted: active = inhibition above about 30%; inactive = the rest.

SMILES | VHR inh abs | TcdB inh | Vc quorum ag | 3CLpro inhibitor | CCHF vOTU inh-1 | PriA SSB inh | CCHF vOTU inh-2
CC(=O)N(C1=C(Cl)C(=O)c2ccccc2C1=O)C1CCCCC1 | - | - | - | - | 100.1 | - | 98.4
COc1ccc2ccc3c(c2c1)N=C[C@]1(O3)N(C)c2ccccc2C1(C)C | - | - | - | - | 46.5 | - | -
CCCCc1ccc(NC(=O)CSc2cn(CCNC(=O)c3ccc(OC)c(OC)c3)c3ccccc23)cc1 | . | . | . | . | . | - | .
CCc1nc2c(OCC3CCCCC3)cccn2c1N(C)C(=O)c1ccccc1F | . | - | - | . | 31.0 | . | -
CCCC[N+]1=C(C)C(C)(C)c2ccccc21 | . | . | . | . | . | - | .
CCCOc1ccc2oc(=O)c3c(c2c1)CCCN3C(=O)CN1CCN(C(=O)c2ccco2)CC1 | - | . | . | - | . | . | .
CC1CN(CC(=O)Nc2cccc(C(F)(F)F)c2)CC(C)O1 (stereo unspecified) | . | . | . | . | . | - | .
CCCCn1c(NS(=O)(=O)c2ccccc2)c(C(=O)OCC)c2nc3ccccc3nc21 | - | . | - | - | 35 | - | 74
CCCCn1c2nc3ccccc3nc2c2c(=N)oc(C)nc21 | - | - | - | . | - | - | .
CC(C)NC(=O)N(C)C[C@@H]1OCCCC[C@@H](C)Oc2ccc(NC(=O)Nc3ccc(F)cc3)cc2C(=O)N([C@H](C)CO)C[C@@H]1C | . | - | . | . | 32 | . | -
Cc1ccc(Cl)cc1S(=O)(=O)NCc1ccsc1 | . | . | . | . | . | - | .
Cc1ccc(NC(=S)N(Cc2ccc(Br)cc2)Cc2ccc(C(=O)O)cc2)cc1C | - | - | - | - | 31.1 | - | -
Cc1ccc(CN(C(=O)C(F)(F)F)C(C(=O)NC2CCCCC2)c2ccco2)cc1 (stereo unspecified) | - | . | . | - | 29.8 | - | -
COc1cc(N(C)C)ccc1C=c1c2ccccc2n2c1cc(-c1ccccc1)[n+]2C | . | - | - | . | 33.9 | - | -
COc1ccccc1N(C)S(=O)(=O)c1ccc(C(=O)NNC(=O)c2ccccc2O)cc1 | . | - | - | . | 30 | - | -
CCCCOc1cc(NCc2ccccc2)c2ncn(C(C)C)c2c1 | . | - | - | . | 37 | - | -
Cc1cccc(NC(=O)C(=O)NCC2CCN(c3cnccn3)CC2)c1C | . | . | . | . | . | - | .
CCOC(=O)N1CCN(C(=O)CSc2ccc3nnc(-c4ccc(F)cc4)n3n2)CC1 | . | . | . | . | . | - | .
Cc1ccc(-n2nc(C)c(C=NNC(=O)c3cccs3)c2Cl)cc1 | . | . | . | . | . | - | .
COc1ccc(Cc2nnc(NC(=O)C3CC(=O)N(c4ccccc4)C3)o2)cc1 (stereo unspecified) | . | . | . | . | . | - | .
O=C(OCC(=O)N1CCCc2ccccc21)c1ccc(Br)o1 | - | . | - | - | - | - | .
COC(=O)c1ccc(S(=O)(=O)NCC2(c3ccccc3OC)CCOCC2)cc1 | . | . | . | . | . | - | .
CCn1cc(C(=O)NC2CC3CCC2C3)c(=O)c2ccc(C)nc21 (stereo unspecified) | - | . | . | . | . | . | .
O=C(Cn1cncn1)N1CCN(c2ccc(-n3cncn3)nn2)CC1 | . | . | . | . | . | - | .
CCC(=O)Nc1ccc2c(c1)OC[C@@H](C)N(C(=O)NC(C)C)C[C@H](C)[C@@H](OC)CN(C)C2=O | . | - | . | . | . | . | .
SMILES | VHR inh abs | TcdB inh | Vc quorum ag | 3CLpro inhibitor | CCHF vOTU inh-1 | PriA SSB inh | CCHF vOTU inh-2
Nc1ccc2ccc(N)cc2c1 | . | - | . | . | 33.8 | . | -
O=C(Nc1ccc2nsnc2c1)N1CCCCCC1 | - | . | - | - | - | - | .
O=C(NCCn1ncc2c(=O)n(Cc3ccccc3F)cnc21)c1ccco1 | . | . | . | . | . | - | .
COc1cc(NC(=O)CCN2CCN(CCO)CC2)cc(OC)c1 | - | - | - | - | - | - | .
COC(=O)c1ccc(CN(C(=O)N2CCN(C)CC2)S(=O)(=O)c2ccc(C)cc2)cc1 | . | - | - | . | 44.8 | - | -
CCCc1ccc(Oc2cn[nH]c2-c2ccc(O)c(C)c2O)cc1 | - | . | - | - | 36 | - | -
Cc1ccc(C(=O)NCCNC(=O)c2ccco2)cc1C | - | - | - | - | - | - | .
O=C(NCCC1=CCCCC1)C(=O)NCC1CCN(Cc2ccco2)CC1 | . | . | . | . | . | - | .
CC(CN1CCOCC1)OC(=O)c1ccccc1Br (stereo unspecified) | - | . | - | - | 32 | - | -
CC(=O)N1c2ccccc2N=C(c2ccc(C(F)(F)F)cc2)C1C(=O)NC(C)C (stereo unspecified) | . | - | . | . | 29.8 | . | -
COc1ccc(C(O)c2nc(-c3ccoc3)cs2)cc1 (stereo unspecified) | . | - | - | . | 30 | . | -

Screening results: PubChem, several laboratories
